# Results filed as inconclusive are left out. Where a call stands in place of a potency, no number is given. Activity calls are given as the source filed them. Calls come from the whole dose curve; as a rule, active = well fitted curve in either direction with a large enough effect (not every such curve was filed as active); inconclusive = small, poorly fitted or top-dose-only effect, or another doubt; inactive = flat fitted curve, though single readings scatter.
# Biological target: Mitogen-activated protein kinase 10 (Mus musculus) (UniProt Q61831)
# Experiment: JNK3 AlphaScreen Assay (AID 530);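 note: kinase came from lysate of stimulated human HepG2 cells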
# Details: JNK3 lysate, c-Jun phosphorylation; series mostly up to 57.1 µM
# In short: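 HepG2 lysate (IL-1b/TNFa pre-activated) + biotin-GST-cJun 1-79 + anti-pSer73 cJun; cpd titration, 15 min RT; ATP 10 uM start; Tris pH 7.6, MgCl2, DTT, vanadate; beads in EDTA buffer; AlphaScreen.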
# Potency is the fitted concentration of half-maximal effect.
row,Compound,Potency
1,CC(C)C[C@@H](CC(=O)N[C@@H](CCCN)CC(=O)N[C@@H]1CCCC[C@H]1C(=O)N[C@H](CC(=O)N[C@@H](CCC(=O)O)CC(=O)O)Cc1c[nH]c2ccccc12)NC(=O)[C@@H]1CNCC[C@H]1N,inactive
2,CC(C)C[C@@H](CC(=O)N[C@@H](CCC(=O)O)CC(=O)O)NC(=O)[C@@H]1CNCC[C@H]1NC(=O)C[C@@H](NC(=O)C[C@H](Cc1ccccc1)NC(=O)[C@@H]1CNCC[C@H]1N)C(C)C,inactive
3,CC(C)C[C@@H](CC(=O)N[C@@H](CCC(=O)O)CC(=O)O)NC(=O)[C@@H]1CNCC[C@H]1NC(=O)C[C@H](CCCN)NC(=O)C[C@H](Cc1c[nH]c2ccccc12)NC(=O)[C@@H]1CNCC[C@H]1N,inactive
4,NCCC[C@@H](CC(=O)N[C@@H]1CCCC[C@H]1C(=O)N[C@H](CC(=O)N[C@@H](CCC(=O)O)CC(=O)O)Cc1c[nH]c2ccccc12)NC(=O)C[C@H](CO)NC(=O)[C@@H]1CCCC[C@H]1N,inactive
5,O=C1C=CC2=C3c4cc(O)c(O)cc4C[C@@]3(O)COC2=C1O,501 nM (active)
6,NCCC[C@@H](CC(=O)N[C@@H]1CCCC[C@H]1C(=O)N[C@H](CC(=O)N[C@@H](CCC(=O)O)CC(=O)O)Cc1c[nH]c2ccccc12)NC(=O)C[C@H](Cc1ccccc1)NC(=O)[C@@H]1CNCC[C@H]1N,inactive
7,CC(C)C[C@@H](CC(=O)N[C@@H](CCC(=O)O)CC(=O)O)NC(=O)[C@@H]1CCCC[C@H]1NC(=O)C[C@H](CCCN)NC(=O)C[C@H](Cc1c[nH]c2ccccc12)NC(=O)[C@@H]1CNCC[C@H]1N,inactive
8,NCCC[C@@H](CC(=O)N[C@@H]1CCCC[C@H]1C(=O)N[C@H](CC(=O)N[C@@H](CCC(=O)O)CC(=O)O)Cc1ccccc1)NC(=O)C[C@H](CO)NC(=O)[C@@H]1CNCC[C@H]1N,inactive
9,NCCC[C@@H](CC(=O)N[C@@H]1CCNC[C@H]1C(=O)N[C@H](CC(=O)N[C@@H](CCC(=O)O)CC(=O)O)Cc1c[nH]c2ccccc12)NC(=O)C[C@H](CO)NC(=O)[C@@H]1CNCC[C@H]1N,inactive
10,COc1cc(/C=C\C(=O)CC(=O)/C=C\c2ccc(O)c(OC)c2)ccc1O,inactive
11,NCCC[C@@H](CC(=O)N[C@@H]1CCNC[C@H]1C(=O)N[C@H](CC(=O)N[C@@H](CCC(=O)O)CC(=O)O)Cc1ccccc1)NC(=O)C[C@H](Cc1ccccc1)NC(=O)[C@@H]1CNCC[C@H]1N,inactive
12,CC(C)C[C@@H](CC(=O)N[C@@H](CCC(=O)O)CC(=O)O)NC(=O)[C@@H]1CCCC[C@H]1NC(=O)C[C@@H](NC(=O)C[C@H](CO)NC(=O)[C@@H]1CNCC[C@H]1N)C(C)C,inactive
13,CC(C)[C@@H](CC(=O)N[C@@H]1CCNC[C@H]1C(=O)N[C@H](CC(=O)N[C@@H](CCC(=O)O)CC(=O)O)Cc1c[nH]c2ccccc12)NC(=O)C[C@H](Cc1c[nH]c2ccccc12)NC(=O)[C@@H]1CCCC[C@H]1N,inactive
14,CC(C)C[C@@H](CC(=O)N[C@H](CC(=O)N[C@@H]1CCCC[C@H]1C(=O)N[C@H](CC(=O)N[C@@H](CCC(=O)O)CC(=O)O)CC(C)C)C(C)C)NC(=O)[C@@H]1CCCC[C@H]1N,inactive
